High-throughput results deposited in PubChem by National Center for Advancing Translational Sciences (NCATS).
DRD3 antagonist: qHTS of D3 Dopamine Receptor Antagonist: qHTS | D(3) dopamine receptor (Homo sapiens), P35462 | D3R cells, DiscoveRx beta-arrestin luminescence, antagonist mode; hits give low values | max response, negative = inhibition, % | 360,000 tested, 2.5% active | AID 652054, 2013; in the data active = max response below about -50%; inconclusive = no clear call, values can overlap the other calls; also: % is scaled to controls: 0 for no effect and ±100 for the full control effect
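Cells plated overnight at 1500 cells/well, then exposed to library compounds with dopamine controls for 90 minutes at 37 degrees C. DiscoveRx reagent added for 30–60 minutes at room temperature; luminescence read, quantitative HTS format.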
PTHR1 ag: qHTS for PTHR1 Agonists: Primary Screen | HEK293 GP2 PTHR1 cells, GloSensor cAMP luminescence, 1 h | 410,000 tested, 0.075% active | Potency, µM (highest dose often 115 µM), for the others: at the top dose activation, actives largely listed as activators | AID 743266, 2014 | Parathyroid hormone/parathyroid hormone-related peptide receptor (Homo sapiens), Q03431; also: potency is read from the fitted curve at half-maximal effect; nearly all actives have a fitted effect of over 55% in size
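HEK-293-derived GP2 cells expressing PTHR1 and a GloSensor cAMP reporter, 3,000/well, plated overnight, given luciferin plus IBMX (each 0.5 mM as added) for 1 h at 37 °C, then compound for 1 h at 37 °C. Luminescence was read after 15 min at room temperature.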
RGS4 inhibitor: Inhibitors of Regulator of G Protein Signaling (RGS) 4: qHTS | Potency, µM (titrated, usually from 114 µM), for the others: at the highest dose activity change, negative = inhibition, usual class: inhibitors | Regulator of G-protein signaling 4 (Homo sapiens), P49798 | Transcreener GDP fluorescence polarization, RGS4-accelerated GTP hydrolysis | 390,000 tested, 0.039% active | AID 504845, 2011; also: potency is read from the fitted curve at half-maximal effect; % is scaled to controls: 0 for no effect and ±100 for the full control effect; nearly all actives have a fitted effect of over 75% in size
Target sequence (P49798 whole entry, looked up): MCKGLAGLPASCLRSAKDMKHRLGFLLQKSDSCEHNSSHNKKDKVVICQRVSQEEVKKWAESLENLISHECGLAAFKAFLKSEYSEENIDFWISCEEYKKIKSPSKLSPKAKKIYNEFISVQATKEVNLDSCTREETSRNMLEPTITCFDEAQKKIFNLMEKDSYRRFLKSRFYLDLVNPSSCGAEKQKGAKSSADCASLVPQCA
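MLSMR compounds (23 nl, pin-transferred) preincubated 10 min at room temperature with a 500nM (2x) first reagent, then RGS4 at 900nM (2x) plus Transcreener GDP mix added; fluorescence polarization (620/688 nm) read before and after 90 min at 30 °C.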
B2AR arrestin: qHTS assay of beta-arrestin-biased ligands of beta2-adrenergic receptor. beta-arrestin recruitment to beta2AR, cell-based reporter. 330,000 tested, 0.02% active. Potency, µM (highest dose often 46.1 µM), inactives show top-dose activation, hits mostly activators;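 also: potency is read from the fitted curve at half-maximal effect; 0% = DMSO controls and full agonism = EC100 isoproterenol or metaproterenol; nearly all actives have a fitted effect of over 65% in size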
Target sequence (P07550 whole entry, looked up): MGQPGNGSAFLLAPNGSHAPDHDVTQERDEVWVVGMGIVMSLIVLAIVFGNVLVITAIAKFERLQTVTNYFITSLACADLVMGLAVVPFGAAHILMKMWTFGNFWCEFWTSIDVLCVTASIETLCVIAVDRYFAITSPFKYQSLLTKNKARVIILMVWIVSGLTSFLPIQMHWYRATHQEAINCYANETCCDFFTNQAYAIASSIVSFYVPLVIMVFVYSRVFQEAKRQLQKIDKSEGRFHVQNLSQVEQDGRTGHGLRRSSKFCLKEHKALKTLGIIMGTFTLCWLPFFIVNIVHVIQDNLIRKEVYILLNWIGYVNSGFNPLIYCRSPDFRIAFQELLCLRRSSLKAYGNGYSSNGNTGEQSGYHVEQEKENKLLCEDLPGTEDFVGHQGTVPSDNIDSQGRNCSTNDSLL
DRD3 agonist: qHTS of D3 Dopamine Receptor Agonist: qHTS; D(3) dopamine receptor (Homo sapiens), P35462; D3R DiscoveRx beta-arrestin cells, luminescence, 90 min; max activation, %; 410,000 tested, 0.58% active; in the data active = max activation above about 30%; also: 0% is about no effect
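Cells at 1500/well, incubated overnight, then treated with pinned compounds (dopamine as control) for 90 min at 37 degrees C. DiscoveRx reagent added for 30 - 60 minutes at room temperature; luminescence read.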
BRCA1 expr up: qHTS Assay to Identify Small Molecule Activators of BRCA1 Expression | Potency, µM (doses to about 46.1 µM), inactives show top-dose activation, hits mostly activators | MCF7-BRCA1-FFLuc reporter, luminescence, 48 h; response scale: scaled: vehicle 0%, 10 µM genistein 100% | 380,000 tested, 1.1% active | AID 624202, 2012; also: potency is read from the fitted curve at half-maximal effect; nearly all actives have a fitted effect of over 80% in size
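MCF7-BRCA1-FFLuc, 2000 cells/well; 2 h attach, 37 °C/5% CO2; compound 48 h; luciferase substrate 15 min; luminescence end-point. Norm. to genistein 10 microM max activation and DMSO; concentration-response curves fitted.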
Numbers without * were called inactive; i = inactive; ? = inconclusive; / = no result shown; [ ] = remark or other dose. Most compounds without a hit are left out; they make up all but 3.7% or so of the library. Unless noted, calls follow the shape of the dose curve; as a rule, active = well fitted curve in the direction sought with a large enough effect; inconclusive = small, poorly fitted or top-dose-only effect, or another doubt; inactive = no such curve, though single readings can be large; an effect the other way counts as inactive or inconclusive.

SMILES	DRD3 antagonist	PTHR1 ag	RGS4 inhibitor	B2AR arrestin	DRD3 agonist	BRCA1 expr up
CN1CCN(S(=O)(=O)c2ccc(N(C)Cc3cccc(F)c3)nc2)CC1	14	i	-11%	0%	-1	-9%
Cc1onc(-c2c(Cl)cccc2Cl)c1C(=O)NN1CCCCCC1	13	i	-1%	-1%	-8	-13%
CC1(c2ccc3noc(-c4ccccc4)c3c2)OCCO1	9	-38%[57.5 µM]	1%	0%	2	0%
CCOC(=O)Nc1nc2ccccc2s1	15	i	2%[56.9 µM]	0%	2	5.6µM*
CCOc1ccc(NC(=O)c2nn(C)c3c2COc2ccccc2-3)cc1	/	-13%	21%	/	55*	/
CCOC(=O)c1cnc(SCC(C)C)nc1N	-7	-11%	22%	-1%	-5	7.9µM*
CCCCNC(=O)COC(=O)c1c2c(nc3ccccc13)CCC2	26	-4%	-5%	0%	-5	-14%
N#C/C(=N/Nc1ccc([N+](=O)[O-])cc1)C(=N)N1CCCCC1	-54*	-20%	18%	0%	-12	?
COC(=O)c1ccc(CSc2nc3c(cnn3-c3ccc(F)cc3)c(=O)[nH]2)o1	27	-11%[57.5 µM]	-7%	0%	32*	-10%
Cn1c(=S)c2[nH]c(SCCN3CCCC3)nc2n(C)c1=O	-18	13%	-40%	16µM*	-1	-7%
CCC(C(=O)NCCC(C)C)N(C(=O)Cn1nnc(-c2ccc(C)cc2)n1)c1cccc(O)c1 (stereo not given)	/	-67%	-9%	/	15	/
COC1[C@@H](O[C@@H]2O[C@H](C)[C@@H](O[C@H]3C[C@@](C)(O)[C@H](OC(=O)CC(C)C)[C@H](C)O3)[C@H](N(C)C)[C@H]2O)[C@@H](CC=O)C[C@@H](C)[C@@H](O)/C=C/C=C/C[C@@H](C)OC(=O)C[C@H]1OC(C)=O (stereo not given in full)	/	/	/	/	6	/
CC(C)(C)OC(=O)NCc1ccc(CNC(=O)c2[nH]cnc2C(=O)N[C@@H](Cc2ccccc2)C(=O)OCc2ccccc2)cc1	14	i	-6%	-1%	7	-29%
Clc1ccc(-c2noc(CN3CCCC3)n2)cc1	1	-9%	-1%[11.4 µM]	0%	4	13µM*
Cc1snc(SCC(=O)c2ccc([N+](=O)[O-])cc2)c1C#N	10	-2%	?	0%	0	8%
COc1ccc(CNC(=O)COc2ccc(S(=O)(=O)N3CCCCC3)cc2)cc1	-9	-21%	-25%	0%	7	-28%
Cn1c(=O)c([N+](=O)[O-])c(-n2ccnc2)c2ccccc21	-51*	-45%	?	0%	-22	-87%
COc1ccc(C(=O)/C(=C/N(C)C)S(=O)(=O)c2ccccc2)cc1	-13	-31%	-5%	1%	-3	3.2µM*
COc1cccc(-n2cc(CNCc3cn(C)nc3-c3ccccc3F)cn2)c1	7	-29%	-24%	1%	67*	0%
O=c1[nH][nH]c(C(F)(F)F)c1C=NCc1cccc(Cl)c1	-88*	i	-7%	0%	-4	-8%
O=C(O)c1ccc(/C=N/N2CCN(c3ccccc3)CC2)cc1	5	-13%	15%	0%	-2	4.5µM*
S=C(NCCCN1CCOCC1)N1CCN(c2cccc(Cl)c2)CC1	1	-26%	-36%	-1%	-14	-25%
CC(C)(C)NC(=O)c1cccc2c1OC(C)(C)C2	9	i	-44%	-1%	49*	-9%
CCOc1ccc(CNC(=O)c2ccc3c(c2)nc2n3CCOC2)cc1OC	/	?	11%	/	8	/
CSCCNC(=O)C1(C)CCN1C(=O)c1sccc1C (stereo not given)	6	i	/	/	4	3%
SMILES	DRD3 antagonist	PTHR1 ag	RGS4 inhibitor	B2AR arrestin	DRD3 agonist	BRCA1 expr up
N/C(=N\OC(=O)Cc1ccc(Cl)cc1)c1ccccn1	-14	-19%[57.5 µM]	-10%	0%	-12	10µM*
CC1(C(=O)NS(=O)(=O)c2ccc(Cl)s2)CCN1C(=O)C1(c2ccc(Cl)cc2)CCC1 (stereo not given)	21	i	/	/	1	6%
CC(=O)NC(c1cccc(F)c1)c1nc(-c2cnn(C)c2)cs1 (stereo not given)	-53*	i	/	/	-25	0%
O=C(NCCN1CCN(c2ccccc2)CC1)C1CCN(S(=O)(=O)c2cccc3nsnc23)CC1	-16	-14%	6%	0%	94*	-9%
Cc1ccc(CNC(=O)CSCc2nc(-c3ccc(Cl)cc3)oc2C)cc1	/	-35%	-10%	/	2	/
c1ccc(C(O[C@H]2CCCN(CCc3ccc4c(c3)OCO4)C2)c2ccccc2)cc1	/	/	/	/	-25	/
Cc1ccc(S(=O)(=O)N(C)CC(=O)NCCCn2nc(C)cc2C)cc1	-16	-63%	32%	0%	-5	35%
Cc1cccc(N2CCN(Cc3nnc(-c4cccc(Br)c4)o3)CC2)c1C	/	i	4%	/	17	/
c1ccc(CCNc2nnnn2-c2ccccc2)cc1	-14	i	10%	-1%	-13	29%
CCCCn1c(=O)[nH]c(=O)c2c1nc(-c1ccccn1)n2CC	13	-4%	-8%	0%	4	-23%
Cc1ccc2nc(SCC(=O)Nc3ccc4c(c3)OCO4)nc(=O)n2c1	-15	i	4%	0%	0	0%
CN(C)c1ccc(NC(=O)c2ccc3nc[nH]c3c2)cc1	-5	-14%	-37%	0%	-3	13µM*
Cc1ccc(N=Cc2cc(Cc3ccccc3Cl)cc([N+](=O)[O-])c2O)c(O)c1	-74*	-13%	-6%[11.4 µM]	0%	-9	-19%
Cc1ccc2c(c1)N(Cc1ccccc1)C(=O)C(C)S2 (stereo not given)	-23	i	/	/	-8	14%
COc1cc(Cl)ccc1OCc1cc(C(=O)N(C)CC2CCCCO2)no1 (stereo not given)	-15	-29%	-5%	-1%	-2	?
